Where “and” joins values, the source holds several entries; their conditions need not be identical. Equal values may be shown once. The whole screen tested about 5,500 compounds, of which about 2,000 (36%) were called active. About 18% were inconclusive and are not listed. No stated cut-off is given here; in the data, active means normalized growth mostly below about 0.91 (no sharp cut-off); inconclusive means no clear call, values can overlap the other calls; inactive means mostly above about 0.92. Some of the results follow.
Assay: chemical genetic growth profiling, strain panel (AID 1159580);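 further: tested at 20 µM; growth read once vehicle control cultures reached saturation at 30 °C; 1 = growth at the plate median or of vehicle wells; lower values mean less growth of the strain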
Conditions: S. cerevisiae deletion strains, growth OD

Measured: normalized growth

OC[C@H]1O[C@@H](Oc2ccc(O)cc2)[C@H](O)[C@@H](O)[C@@H]1O
inactive: locus YAL013W, strain DEP1, hits give low values 1.02 | locus YAL021C, strain ccr4, hits give low values 0.993 | locus YAL026C, strain drs2, hits give low values 1.02 | locus YAL030W, strain snc1, hits give low values 1.01 | locus YBL061C, strain skt5, hits give low values 1.02 | locus YBR009C, strain hhf1, hits give low values 1.02 | locus YBR021W, strain FUR4, hits give low values 0.988 | locus YBR023C, strain chs3, hits give low values 1.01 | locus YBR171W, strain sec66, hits give low values 1.01 | locus YBR229C, strain ROT2, hits give low values 1.02 | locus YBR231C, strain swc5, hits give low values 1 | locus YBR279W, strain paf1, hits give low values 1.01 | locus YCL011C, strain gbp2, hits give low values 1.01 | locus YCL016C, strain dcc1, hits give low values 0.992 | locus YCL029C, strain bik1, hits give low values 1.04 | locus YCL069W, strain vba3, hits give low values 1.01 | locus YCR088W, strain abp1, hits give low values 1.02 | locus YDL005C, strain med2, hits give low values 1.01 | locus YDL035C, strain GPR1, hits give low values 1 | locus YDL040C, strain nat1, hits give low values 1 | locus YDL074C, strain BRE1, hits give low values 1.03 | locus YDL101C, strain DUN1, hits give low values 1.02 | locus YDL134C, strain PPH21, hits give low values 1.02 | locus YDL185W, strain tfp1, hits give low values 1.02 | locus YDL192W, strain arf1, hits give low values 1.03 | locus YDR001C, strain nth1, hits give low values 1 | locus YDR069C, strain doa4, hits give low values 1.01 | locus YDR101C, strain arx1, hits give low values 1.01 | locus YDR137W, strain rgp1, hits give low values 1.02 | locus YDR159W, strain sac3, hits give low values 1.05 | locus YDR162C, strain NBP2, hits give low values 1.03 | locus YDR195W, strain ref2 1 | locus YDR297W, strain sur2, hits give low values 1 | locus YDR318W, strain mcm21, hits give low values 1.02 | locus YDR334W, strain swr1, hits give low values 1 | locus YDR335W, strain msn5, hits give low values 1.02 | locus YDR388W, hits give low values 1.01 | locus YDR392W, strain spt3, hits give low values 1.02 | locus YDR502C, strain sam2, hits give low values 1.01 | locus YEL003W, strain gim4, hits give low values 1.01 | locus YEL037C, strain rad23, hits give low values 0.999 | locus YEL061C, strain CIN8 (second series), hits give low values 1.01 | locus YEL061C, strain CIN8, hits give low values 1.01 | locus YER015W, strain faa2, hits give low values 1.01 | locus YER016W, strain bim1, hits give low values 1.01 | locus YER110C, hits give low values 1.03 | locus YER111C, strain swi4, hits give low values 1.01 | locus YER155C, strain BEM2 (second series), hits give low values 1.03 | locus YER155C, strain BEM2, hits give low values 0.999 | locus YER167W, strain BCK2, hits give low values 1.01 | locus YFR010W, strain ubp6, hits give low values 1.01 | locus YGL078C, strain dbp3, hits give low values 1.03 | locus YGL086W, strain mad1, hits give low values 1.01 | locus YGL167C, strain pmr1, hits give low values 1.02 | locus YGL173C, strain kem1, hits give low values 1.02 | locus YGL227W, strain vid30, hits give low values 1.01 | locus YGL240W, strain doc1, hits give low values 1.02 | locus YGL248W, strain PDE1, hits give low values 1.01 | locus YGL253W, strain hxk2, hits give low values 1.03 | locus YGR078C, strain PAC10, hits give low values 1.03 | locus YGR135W, strain pre9, hits give low values 1.03 | locus YGR252W, strain gcn5, hits give low values 1.02 | locus YHR013C, strain ard1, hits give low values 1.02 | locus YHR027C, strain rpn1, hits give low values 1.01 | locus YHR030C, strain SLT2, hits give low values 1 and 0.962 | locus YHR079C, strain IRE1 (second series), hits give low values 1.02 | locus YHR079C, strain IRE1, hits give low values 0.973 | locus YHR094C, strain hxt1, hits give low values 1.02 | locus YHR129C, strain ARP1, hits give low values 1.01 | locus YHR142W, strain chs7, hits give low values 1.01 | locus YHR200W, strain rpn10, hits give low values 1.02 | locus YIL066C, strain RNR3, hits give low values 1.01 | locus YIL073C, strain SPO22, hits give low values 1.08 | locus YIL125W, strain kgd1, hits give low values 1.02 | locus YIR030C, strain dcg1, hits give low values 1.01 | locus YJL092W, strain hpr5, hits give low values 1.01 | locus YJL095W, strain BCK1 (second series), hits give low values 1 | locus YJL095W, strain BCK1, hits give low values 1.04 and 0.973 | locus YJL115W, strain asf1, hits give low values 1 | locus YJL129C, strain trk1, hits give low values 1.03 | locus YJL134W, strain LCB3, hits give low values 1 | locus YJL154C, strain vps35, hits give low values 1.01 | locus YJL164C, strain tpk1, hits give low values 1.01 | locus YJL166W, strain qcr8, hits give low values 1.02 | locus YJL168C, strain set2, hits give low values 1.02 | locus YJL187C, strain SWE1 (second series), hits give low values 1.03 | locus YJL187C, strain SWE1, hits give low values 1.02 | locus YJR066W, strain TOR1, hits give low values 0.959 | locus YKL009W, strain mrt4, hits give low values 1.02 | locus YKL068W, hits give low values 1.01 | locus YKL085W, strain MDH1 (second series), hits give low values 1.01 | locus YKL085W, strain MDH1, hits give low values 1.01 | locus YKL160W, strain elf1, hits give low values 1 | locus YKR001C, strain vps1, hits give low values 1.03 | locus YKR026C, strain gcn3, hits give low values 1.01 | locus YKR091W, strain srl3, hits give low values 1 | locus YLL001W, strain dnm1, hits give low values 1.01 | locus YLL026W, hits give low values 1.01 | locus YLL041C, strain sdh2, hits give low values 1.03 | locus YLR027C, strain aat2, hits give low values 1.01 | locus YLR039C, strain RIC1, hits give low values 1.06 | locus YLR058C, strain SHM2, hits give low values 1.04 | locus YLR102C, strain apc9, hits give low values 1.02 | locus YLR113W, strain HOG1, hits give low values 0.944 | locus YLR221C, strain rsa3, hits give low values 1.01 | locus YLR258W, strain gsy2, hits give low values 1.01 | locus YLR262C, strain YPT6 (second series), hits give low values 1.03 | locus YLR268W, strain sec22, hits give low values 1.03 | locus YLR320W, strain mms22, hits give low values 1.03 | locus YLR330W, strain CHS5, hits give low values 1.01 | locus YLR342W, strain FKS1, hits give low values 1.01 | locus YLR357W, strain rsc2, hits give low values 1.03 | locus YLR370C, strain arc18, hits give low values 1.01 | locus YLR371W, strain rom2, hits give low values 1.01 | locus YLR384C, strain iki3, hits give low values 1.03 | locus YLR418C, strain cdc73, hits give low values 1.06 | locus YML016C, strain PPZ1, hits give low values 1 | locus YML032C, strain rad52, hits give low values 1.03 | locus YML120C, strain ndi1, hits give low values 1.01 | locus YML124C, strain tub3, hits give low values 1.02 | locus YMR058W, strain fet3, hits give low values 1.01 | locus YMR078C, strain ctf18, hits give low values 1.04 | locus YMR125W, strain sto1, hits give low values 1.03 | locus YMR129W, hits give low values 1.01 | locus YMR205C, strain PFK2, hits give low values 1 | locus YMR223W, strain ubp8, hits give low values 1.02 | locus YMR231W, strain pep5, hits give low values 1.01 | locus YMR307W, strain GAS1, hits give low values 0.945 | locus YNL067W, strain RPL9B, hits give low values 1.02 | locus YNL071W, strain lat1, hits give low values 1.01 | locus YNL183C, strain NPR1, hits give low values 0.963 | locus YNL209W, strain ssb2, hits give low values 1.02 | locus YNL233W, strain BNI4, hits give low values 1.02 | locus YNL248C, strain rpa49, hits give low values 1.03 | locus YNL250W, strain rad50, hits give low values 1.05 | locus YNL271C, strain bni1, hits give low values 1.02 | locus YNL298W, strain CLA4, hits give low values 1.02 | locus YNL307C, strain MCK1, hits give low values 1.02 | locus YNL322C, strain KRE1 (second series), hits give low values 1 | locus YNR049C, strain mso1, hits give low values 1.02 | locus YNR052C, strain pop2, hits give low values 1.03 | locus YOL006C, strain TOP1, hits give low values 1.06 | locus YOL012C, strain htz1 0.901 | locus YOL147C, strain pex11, hits give low values 1.01 | locus YOR001W, strain rrp6, hits give low values 1.01 | locus YOR061W, strain CKA2, hits give low values 1.02 | locus YOR069W, strain VPS5, hits give low values 1.01 | locus YOR070C, strain gyp1, hits give low values 1.01 | locus YOR080W, strain dia2, hits give low values 1 | locus YOR083W, strain WHI5, hits give low values 0.992 | locus YOR106W, strain vam3, hits give low values 0.992 | locus YOR136W, strain idh2, hits give low values 1.03 | locus YOR144C, strain elg1, hits give low values 1.02 | locus YOR184W, strain ser1, hits give low values 1.05 | locus YOR231W, strain MKK1, hits give low values 0.958 | locus YOR265W, strain rbl2, hits give low values 0.991 | locus YOR270C, strain vph1, hits give low values 1.05 | locus YOR290C, strain snf2, hits give low values 0.993 | locus YOR316C, strain cot1, hits give low values 1.02 | locus YPL051W, strain arl3, hits give low values 0.989 | locus YPL055C, strain LGE1, hits give low values 1.04 | locus YPL078C, strain atp4, hits give low values 1.01 | locus YPL106C, strain sse1, hits give low values 0.995 | locus YPL240C, strain hsp82, hits give low values 1.01 | locus YPL241C, strain CIN2, hits give low values 1.01 | locus YPL256C, strain CLN2, hits give low values 0.977 | locus YPR119W, strain clb2, hits give low values 1.03 | locus YPR141C, strain kar3, hits give low values 1.02 | locus YPR163C, strain tif3, hits give low values 1.03 | locus YPR167C, strain met16, hits give low values 1.03 | strain wtn01, hits give low values 1.02
